Measurements reported in the supplement of paper PMC10849652.
Of roughly 8,800 targets only a part is listed; those with a hit were picked by preference. About 0.5% of all pairs of compound and target were hits. A number with no mark means an inactive call.

Legend:
Test in all cases: log2 fold change, soluble protein after heating vs DMSO (PISA); higher = thermal stabilisation; K562 lysate, 10 uM; active = over 0.2 and 3.5 SD of the protein, either way, in both replicates (recomputed)
nilotinib = compound: Cc1cn(-c2cc(NC(=O)c3ccc(C)c(Nc4nccc(-c5cccnc5)n4)c3)cc(C(F)(F)F)c2)cn1 [nilotinib]
How it was run: (§1)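 To prepare the extract, K562 pellets were dounce-homogenised in PBS pH 7.4 with 1 mM MgCl2, giving crude material at 1 mg/mL protein. This was treated with 10 μM compound for 30 min, then heated in aliquots for 3 min over 48°C-58°C before pooling and addition of NP-40 to 0.5% at 4°C. Centrifugation at 21,000xg for 90 min left soluble protein in the supernatant, which TMTpro 16plex LC-MS/MS quantified with equalised channel sums. Results are log-two fold changes in thermal stability compared with solvent controls, from duplicates.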

[1] = compound: Cc1nc(Nc2n[nH]c3c2CN(C(=O)N[C@H](CN(C)C)c2ccccc2)C3(C)C)c2sccc2n1
How it was run: as §1

dasatinib = compound: Cc1nc(Nc2ncc(C(=O)Nc3c(C)cccc3Cl)s2)cc(N2CCN(CCO)CC2)n1 [dasatinib]
How it was run: as §1

[2] = compound: Cc1ncc(-c2ccnc(Nc3ccc(S(C)(=O)=O)cc3)n2)n1C(C)C
How it was run: as §1

[3] = compound: Cn1cc(-c2ccc3c(c2)CCN3C(=O)Cc2cccc(C(F)(F)F)c2)c2c(N)ncnc21
How it was run: as §1

quisinostat = compound: Cn1cc(CNCC2CCN(c3ncc(C(=O)NO)cn3)CC2)c2ccccc21 [quisinostat]
How it was run: as §1

tipifarnib = compound: Cn1cncc1[C@@](N)(c1ccc(Cl)cc1)c1ccc2c(c1)c(-c1cccc(Cl)c1)cc(=O)n2C [tipifarnib]
How it was run: as §1

[4] = compound: NC(=O)Nc1cc(-c2cccc(F)c2)sc1C(=O)N[C@H]1CCCNC1
How it was run: as §1

[5] = compound: NC(=O)c1cnc(N[C@@H]2CCCC[C@@H]2N)nc1Nc1cccc(-n2nccn2)c1
How it was run: as §1

[6] = compound: NC1(c2ccc(-c3nc4ccn5c(=O)[nH]nc5c4cc3-c3ccccc3)cc2)CCC1
How it was run: as §1

[7] = compound: NCC(=O)Nc1ccc(-n2nc(C(F)(F)F)cc2-c2ccc3c(ccc4ccccc43)c2)cc1
How it was run: as §1

vorinostat = compound: O=C(CCCCCCC(=O)Nc1ccccc1)NO [vorinostat]
How it was run: as §1

silmitasertib = compound: O=C(O)c1ccc2c(c1)nc(Nc1cccc(Cl)c1)c1ccncc12 [silmitasertib]
How it was run: as §1

[8] = compound: O=C1NC(=O)C(c2cnc3ccccn23)=C1c1cn2c3c(cc(F)cc13)CN(C(=O)N1CCCCC1)CC2
How it was run: as §1

entospletinib = compound: c1cn2cc(-c3ccc4cn[nH]c4c3)nc(Nc3ccc(N4CCOCC4)cc3)c2n1 [entospletinib]
How it was run: as §1

Chain of UniProt Q9UJC5 (Q9UJC5 whole entry, looked up): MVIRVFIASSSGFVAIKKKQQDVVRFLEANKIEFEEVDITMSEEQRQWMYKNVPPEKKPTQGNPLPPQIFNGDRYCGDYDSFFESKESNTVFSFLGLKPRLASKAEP
Chain of UniProt O00506 (O00506 whole entry, looked up): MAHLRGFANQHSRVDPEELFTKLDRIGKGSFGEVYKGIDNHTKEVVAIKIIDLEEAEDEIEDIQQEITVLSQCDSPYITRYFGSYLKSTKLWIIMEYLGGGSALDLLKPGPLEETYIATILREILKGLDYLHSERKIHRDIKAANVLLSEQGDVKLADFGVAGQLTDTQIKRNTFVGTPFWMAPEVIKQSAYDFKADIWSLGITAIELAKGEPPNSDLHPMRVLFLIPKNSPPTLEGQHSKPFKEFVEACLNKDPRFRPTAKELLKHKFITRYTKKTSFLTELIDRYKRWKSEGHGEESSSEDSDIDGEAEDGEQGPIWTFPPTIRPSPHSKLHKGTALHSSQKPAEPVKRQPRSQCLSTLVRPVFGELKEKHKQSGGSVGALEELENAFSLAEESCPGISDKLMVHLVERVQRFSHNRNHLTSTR
Chain of UniProt Q92844 (Q92844 whole entry, looked up): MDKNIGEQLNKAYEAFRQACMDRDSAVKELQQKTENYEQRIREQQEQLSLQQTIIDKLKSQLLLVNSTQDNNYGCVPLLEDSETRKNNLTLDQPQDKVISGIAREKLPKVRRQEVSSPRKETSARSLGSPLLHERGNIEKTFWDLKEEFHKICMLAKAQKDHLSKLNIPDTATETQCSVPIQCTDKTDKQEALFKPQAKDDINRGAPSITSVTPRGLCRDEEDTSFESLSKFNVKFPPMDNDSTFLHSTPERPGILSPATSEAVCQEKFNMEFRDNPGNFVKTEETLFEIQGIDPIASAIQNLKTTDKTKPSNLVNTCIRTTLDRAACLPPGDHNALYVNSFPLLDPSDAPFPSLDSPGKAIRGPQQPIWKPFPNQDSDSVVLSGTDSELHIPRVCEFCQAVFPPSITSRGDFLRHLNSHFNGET
Chain of UniProt O43808 (O43808 whole entry, looked up): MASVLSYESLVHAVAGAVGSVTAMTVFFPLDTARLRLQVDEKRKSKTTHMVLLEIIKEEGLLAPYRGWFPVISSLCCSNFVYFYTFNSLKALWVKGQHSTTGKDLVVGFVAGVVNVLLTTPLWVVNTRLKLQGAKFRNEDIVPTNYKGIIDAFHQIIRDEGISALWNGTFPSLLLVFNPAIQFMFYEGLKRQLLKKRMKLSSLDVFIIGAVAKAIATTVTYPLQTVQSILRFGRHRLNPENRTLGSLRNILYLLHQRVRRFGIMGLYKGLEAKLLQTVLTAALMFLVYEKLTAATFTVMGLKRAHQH
Chain of UniProt Q14849 (Q14849 whole entry, looked up): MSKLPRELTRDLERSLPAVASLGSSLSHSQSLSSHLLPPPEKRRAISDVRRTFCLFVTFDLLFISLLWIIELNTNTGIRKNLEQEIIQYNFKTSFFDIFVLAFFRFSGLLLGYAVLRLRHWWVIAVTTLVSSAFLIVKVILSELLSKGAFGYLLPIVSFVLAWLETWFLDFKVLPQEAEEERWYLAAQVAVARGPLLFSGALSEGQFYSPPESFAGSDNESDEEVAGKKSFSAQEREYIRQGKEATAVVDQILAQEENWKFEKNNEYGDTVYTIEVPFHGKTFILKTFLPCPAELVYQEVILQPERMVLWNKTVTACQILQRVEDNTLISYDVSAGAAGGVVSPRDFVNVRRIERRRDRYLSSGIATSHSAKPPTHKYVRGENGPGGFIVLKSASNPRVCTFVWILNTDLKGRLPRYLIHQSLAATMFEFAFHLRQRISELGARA
Chain of UniProt Q96DW6 (Q96DW6 whole entry, looked up): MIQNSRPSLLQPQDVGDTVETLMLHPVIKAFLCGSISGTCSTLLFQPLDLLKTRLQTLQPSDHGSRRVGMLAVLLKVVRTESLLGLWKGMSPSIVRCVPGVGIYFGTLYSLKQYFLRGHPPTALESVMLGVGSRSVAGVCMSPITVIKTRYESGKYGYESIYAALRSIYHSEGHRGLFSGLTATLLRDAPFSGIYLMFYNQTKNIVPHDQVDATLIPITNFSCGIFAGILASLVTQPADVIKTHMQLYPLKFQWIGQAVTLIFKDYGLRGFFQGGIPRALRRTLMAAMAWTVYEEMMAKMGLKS
Chain of UniProt Q9UNE7 (Q9UNE7 whole entry, looked up): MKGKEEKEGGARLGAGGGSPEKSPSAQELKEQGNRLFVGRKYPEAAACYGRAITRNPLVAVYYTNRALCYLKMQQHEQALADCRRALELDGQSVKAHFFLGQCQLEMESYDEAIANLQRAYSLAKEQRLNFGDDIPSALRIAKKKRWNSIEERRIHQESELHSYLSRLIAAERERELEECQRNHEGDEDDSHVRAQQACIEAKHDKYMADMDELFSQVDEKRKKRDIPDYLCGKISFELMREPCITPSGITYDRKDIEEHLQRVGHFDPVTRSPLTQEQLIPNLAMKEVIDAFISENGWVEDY
Chain of UniProt Q9C0B7 (Q9C0B7 whole entry, looked up): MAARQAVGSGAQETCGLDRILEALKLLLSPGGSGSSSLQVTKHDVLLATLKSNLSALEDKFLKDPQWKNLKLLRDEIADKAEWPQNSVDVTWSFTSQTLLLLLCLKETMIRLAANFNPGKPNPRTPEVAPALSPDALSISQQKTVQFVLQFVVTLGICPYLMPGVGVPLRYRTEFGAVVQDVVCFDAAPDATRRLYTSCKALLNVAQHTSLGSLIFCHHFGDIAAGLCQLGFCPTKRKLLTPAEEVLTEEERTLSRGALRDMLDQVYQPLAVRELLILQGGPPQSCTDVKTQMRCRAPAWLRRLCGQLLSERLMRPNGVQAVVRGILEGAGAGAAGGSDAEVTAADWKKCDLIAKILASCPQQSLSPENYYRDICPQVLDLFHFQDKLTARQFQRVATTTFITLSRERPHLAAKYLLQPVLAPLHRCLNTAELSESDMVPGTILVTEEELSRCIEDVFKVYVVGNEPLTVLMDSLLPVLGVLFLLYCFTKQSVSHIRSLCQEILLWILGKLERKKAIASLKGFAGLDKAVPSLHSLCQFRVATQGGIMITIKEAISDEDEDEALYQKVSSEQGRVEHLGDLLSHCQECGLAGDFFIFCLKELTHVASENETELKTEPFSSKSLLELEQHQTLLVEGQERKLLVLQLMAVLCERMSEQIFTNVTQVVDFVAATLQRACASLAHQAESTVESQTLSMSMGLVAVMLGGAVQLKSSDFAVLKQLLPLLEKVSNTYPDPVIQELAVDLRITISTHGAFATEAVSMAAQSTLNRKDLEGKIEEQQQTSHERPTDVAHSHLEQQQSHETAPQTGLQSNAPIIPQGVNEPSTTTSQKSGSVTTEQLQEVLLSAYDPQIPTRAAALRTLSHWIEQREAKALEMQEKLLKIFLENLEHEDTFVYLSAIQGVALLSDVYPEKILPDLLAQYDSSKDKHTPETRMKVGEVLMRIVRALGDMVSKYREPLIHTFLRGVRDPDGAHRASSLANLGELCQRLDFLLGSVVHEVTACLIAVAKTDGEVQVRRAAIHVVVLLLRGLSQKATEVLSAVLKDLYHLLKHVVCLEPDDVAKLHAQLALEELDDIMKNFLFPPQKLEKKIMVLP
Chain of UniProt O95793 (O95793 whole entry, looked up): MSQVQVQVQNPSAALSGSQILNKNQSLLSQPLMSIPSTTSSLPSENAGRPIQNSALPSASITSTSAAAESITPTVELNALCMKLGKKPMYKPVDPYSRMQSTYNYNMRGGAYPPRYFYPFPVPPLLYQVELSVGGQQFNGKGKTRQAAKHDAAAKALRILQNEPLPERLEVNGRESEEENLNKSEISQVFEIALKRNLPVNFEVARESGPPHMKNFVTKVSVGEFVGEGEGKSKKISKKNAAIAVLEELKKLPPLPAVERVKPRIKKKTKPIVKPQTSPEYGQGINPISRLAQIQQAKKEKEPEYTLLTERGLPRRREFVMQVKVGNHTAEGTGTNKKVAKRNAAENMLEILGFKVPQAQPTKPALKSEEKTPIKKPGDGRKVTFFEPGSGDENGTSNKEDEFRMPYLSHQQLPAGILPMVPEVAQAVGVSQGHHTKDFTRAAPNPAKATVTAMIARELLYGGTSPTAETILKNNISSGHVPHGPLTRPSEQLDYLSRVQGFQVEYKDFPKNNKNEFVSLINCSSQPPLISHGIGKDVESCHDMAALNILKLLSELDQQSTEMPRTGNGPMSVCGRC
Chain of UniProt Q86XK3 (Q86XK3 whole entry, looked up): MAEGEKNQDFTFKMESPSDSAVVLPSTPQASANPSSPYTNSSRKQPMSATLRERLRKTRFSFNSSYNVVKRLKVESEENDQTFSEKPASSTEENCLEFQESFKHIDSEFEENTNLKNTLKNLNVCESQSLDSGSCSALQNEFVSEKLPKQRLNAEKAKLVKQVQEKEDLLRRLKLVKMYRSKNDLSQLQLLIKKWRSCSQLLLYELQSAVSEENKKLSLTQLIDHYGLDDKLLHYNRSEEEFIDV
Chain of UniProt P62306 (P62306 whole entry, looked up): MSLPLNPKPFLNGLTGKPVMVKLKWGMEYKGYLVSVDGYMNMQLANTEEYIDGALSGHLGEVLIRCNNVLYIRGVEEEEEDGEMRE
Chain of UniProt Q13043 (Q13043 whole entry, looked up): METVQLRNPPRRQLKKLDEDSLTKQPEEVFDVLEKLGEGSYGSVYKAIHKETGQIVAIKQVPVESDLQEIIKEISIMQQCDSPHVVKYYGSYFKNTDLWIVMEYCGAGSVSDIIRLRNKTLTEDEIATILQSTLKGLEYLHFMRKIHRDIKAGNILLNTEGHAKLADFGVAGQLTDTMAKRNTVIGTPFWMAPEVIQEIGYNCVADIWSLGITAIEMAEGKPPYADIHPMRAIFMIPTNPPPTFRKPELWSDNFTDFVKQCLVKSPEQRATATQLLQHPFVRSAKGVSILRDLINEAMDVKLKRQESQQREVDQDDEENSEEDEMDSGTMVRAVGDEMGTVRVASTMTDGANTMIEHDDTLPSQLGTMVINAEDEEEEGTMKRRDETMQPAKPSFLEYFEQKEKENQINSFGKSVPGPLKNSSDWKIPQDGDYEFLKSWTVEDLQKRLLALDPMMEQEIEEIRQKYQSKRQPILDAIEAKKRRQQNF
Chain of UniProt Q96EX1 (Q96EX1 whole entry, looked up): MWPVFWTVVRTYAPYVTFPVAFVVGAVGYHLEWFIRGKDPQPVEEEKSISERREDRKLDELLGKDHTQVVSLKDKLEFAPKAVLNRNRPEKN

Row | Target | log2 fold change (nilotinib) | log2 fold change [1] | log2 fold change (dasatinib) | log2 fold change [2] | log2 fold change [3] | log2 fold change (quisinostat) | log2 fold change (tipifarnib) | log2 fold change [4] | log2 fold change [5] | log2 fold change [6] | log2 fold change [7] | log2 fold change (vorinostat) | log2 fold change (silmitasertib) | log2 fold change [8] | log2 fold change (entospletinib)
1 | STAU1 (UniProt O95793) | -0.008 | -0.024 | -0.004 | -0.002 | 0.007 | 0.003 | -0.009 | 0.037 | 0.001 | 0.005 | 0.045 | -0.035 | 0.017 | -0.009 | 0.009
2 | TANK (UniProt Q92844) | -0.067 | 0.461 (active) | 0.069 | 0.04 | 0.088 | -0.053 | -0.071 | 0.161 | 0.042 | 0.01 | 0.041 | -0.102 | 0.124 | 0.071 | 0.132
3 | SNRPF (UniProt P62306) | -0.044 | 0.063 | 0.005 | 0.013 | -0.156 | -0.276 | -0.037 | 0 | -0.044 | 0.013 | -0.019 | -0.014 | -0.001 | -0.01 | -0.016
4 | SMTN isoform 6 (UniProt P53814) | -0.011 | 0.134 | -0.055 | -0.022 | 0.031 | -0.065 | -0.019 | 0.021 | -0.005 | 0.089 | -0.021 | -0.088 | -0.007 | -0.034 | 0.013
5 | SLC25A17 (UniProt O43808) | -0.049 | 0.006 | 0.01 | 0.032 | 0.023 | -0.125 | -0.068 | 0.028 | 0.038 | -0.026 | 0.021 | 0.015 | -0.026 | -0.033 | -0.027
6 | SNRPD2 (UniProt K7EJB5) | -0.081 | 0.005 | -0.026 | -0.094 | -0.084 | -0.267 | -0.075 | -0.082 | 0.044 | 0 | 0.119 | 0.493 (active) | 0.056 | -0.1 | -0.004
7 | SFR1 isoform 2 (UniProt Q86XK3) | -0.029 | 0.068 | 0.055 | 0.045 | -0.058 | -0.029 | 0.072 | -0.004 | 0.02 | -0.039 | 0.092 | -0.074 | 0.023 | -0.026 | -0.043
8 | STUB1 (UniProt Q9UNE7) | 0.031 | -0.027 | -0.037 | 0.027 | 0.004 | -0.06 | -0.011 | 0.053 | 0.015 | 0.004 | -0.012 | -0.33 (active) | 0.015 | 0.006 | 0.019
9 | STK4 (UniProt Q13043) | -0.077 | 0.343 | 0.214 | 0.177 | 0.282 | -0.105 | -0.047 | 0.585 (active) | 0.134 | -0.016 | 0.054 | -0.134 | 0.024 | 0.041 | 0.047
10 | SH3BGRL2 (UniProt Q9UJC5) | -0.001 | -0.001 | 0.077 | -0.019 | -0.033 | -0.029 | 0.013 | 0.009 | -0.04 | 0.032 | -0.003 | 0.153 | -0.011 | 0.099 | 0.04
11 | STK25 (UniProt O00506) | 0.037 | 0.265 | 0.235 | 0.026 | 0.059 | 0.013 | -0.027 | 0.165 | 0.032 | -0.009 | -0.024 | -0.06 | 0.051 | -0.03 | -0.043
12 | TANGO6 (UniProt Q9C0B7) | 0.042 | -0.056 | -0.006 | 0.019 | 0.025 | -0.056 | 0.044 | 0.046 | -0.037 | -0.001 | 0.007 | -0.389 (active) | 0.019 | -0.037 | -0.009
13 | STK39 (UniProt Q9UEW8) | -0.104 | 0.071 | -0.045 | -0.024 | 0.046 | -0.084 | -0.053 | 0.053 | 0.058 | -0.082 | -0.01 | -0.633 (active) | 0.028 | -0.006 | -0.026
14 | SUZ12 (UniProt Q15022) | 0.03 | -0.025 | 0.037 | -0.013 | -0.008 | -0.005 | 0.016 | -0.007 | -0.013 | -0.026 | -0.064 | -0.156 | 0.023 | 0.021 | 0.043
15 | SMIM12 (UniProt Q96EX1) | 0.014 | 0.025 | 0.09 | 0.027 | 0.061 | -0.093 | -0.023 | 0.002 | -0.016 | -0.041 | -0.044 | 0.174 | -0.003 | -0.025 | -0.058
16 | SULT1A1 (UniProt P50225) | 0.029 | -0.074 | 0.009 | -0.028 | -0.007 | -0.006 | -0.043 | 0.047 | 0.007 | -0.021 | 0.077 | -0.273 (active) | 0.036 | -0.021 | 0.071
17 | SQLE (UniProt Q14534) | 0.082 | 0.014 | -0.09 | -0.039 | 0.024 | 0.191 | 0.018 | -0.014 | -0.032 | -0.034 | 0.01 | 0.103 | -0.056 | -0.042 | 0.029
18 | STARD3 isoform 3 (UniProt Q14849) | -0.06 | -0.008 | 0.272 (active) | 0.063 | 0.02 | 0.027 | -0.047 | -0.039 | 0.015 | 0.026 | 0.022 | 0.065 | 0.047 | 0.03 | -0.025
19 | SLC25A38 (UniProt Q96DW6) | -0.097 | -0.142 | 0.015 | -0.171 | 0.15 | -0.068 | -0.061 | -0.019 | -0.138 | 0.06 | -0.093 | 0.109 | 0.129 | -0.019 | -0.075
